Assay outcomes as filed in PubChem BioAssay.
DRD3 antagonist: antagonists of human D3 dopamine receptor; P35462; 2.5% of 360,000 active; D3R cells, DiscoveRx beta-arrestin luminescence, antagonist mode; hits give low values; max response, negative = inhibition, %; in the data active means max response below about -50%; inconclusive means no clear call, values can overlap the other calls; further: on the % scale 0 is the no-effect control and ±100 the full control effect
Target sequence (P35462 whole entry, looked up): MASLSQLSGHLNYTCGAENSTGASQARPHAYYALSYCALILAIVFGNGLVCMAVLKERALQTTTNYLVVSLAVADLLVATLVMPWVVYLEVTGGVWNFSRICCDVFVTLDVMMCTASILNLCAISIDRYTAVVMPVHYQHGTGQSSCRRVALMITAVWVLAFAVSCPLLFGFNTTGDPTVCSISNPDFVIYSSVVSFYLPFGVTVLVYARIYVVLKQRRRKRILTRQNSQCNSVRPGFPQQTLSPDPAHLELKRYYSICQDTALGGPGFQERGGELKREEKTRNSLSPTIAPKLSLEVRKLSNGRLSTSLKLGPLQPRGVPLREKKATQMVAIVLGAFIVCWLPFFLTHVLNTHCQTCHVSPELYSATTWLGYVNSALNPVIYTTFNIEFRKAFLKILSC
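Cells plated overnight at 1500 cells/well, then exposed to library compounds with dopamine controls for 90 minutes at 37 degrees C. DiscoveRx reagent added for 30–60 minutes at room temperature; luminescence read, quantitative HTS format.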
S2 tox: viability counter-screen for ATXN expression inhibitors; S2 cells (HEK-293 line with an ATXN2-luciferase reporter) viability, CellTiter-Fluor protease fluorescence, 24 h; Potency, µM (series often up to 56.7 µM), usual class: cytotoxic; 0.49% of 400,000 active; further: potency means the concentration at half of the fitted maximal effect; nearly all actives have a fitted effect of over 40% in size
ATXN2 expr inh: ATXN2 expression inhibition. Potency, µM (titrated, usually from 57 µM), inactives show at the highest dose activity change, negative = inhibition, actives largely listed as inhibitors. 0.72% of 360,000 active. AID 1745845. HEK-293 ATXN2-luciferase reporter, luminescence, 24 h; further: potency means the concentration at half of the fitted maximal effect; on the % scale 0 is the no-effect control and ±100 the full control effect; nearly all actives have a fitted effect of over 55% in size
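ATXN2-luciferase reporter cells (luciferase flanked by upstream and downstream ATXN2 gene portions) were treated 24 h at 37 °C with compounds at up to 57 uM. SteadyGlo luminescence gave expression; GF-AFC fluorescence gave viability.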
HepG2 tox-1: counter-screen for TGF-b inhibitors: cytotoxicity in HepG2 cells. HepG2 CAGA-GFP viability, ATP luminescence, 18 h. Potency, µM (series often up to 46.1 µM), for the others: at the top dose activity change, negative = cytotoxicity, usual class: cytotoxic. 0.76% of 410,000 active. AID 588856; further: potency means the concentration at half of the fitted maximal effect
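HepG2 CAGA-GFP cells (1000/well, DMEM with 1% FBS) received compound, then TGF-beta at 500 pg/mL final, and were incubated 18 hours at 37 degrees C. Viability was read by CellTiter-Glo luminescence. Media-only wells were set as complete cell-killing and DMSO as no toxicity.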
D3 ag: D3 dopamine receptor (human) agonism; D3R DiscoveRx beta-arrestin cells, luminescence, 90 min; AID 652048; max activation, %; 0.58% of 410,000 active; in the data active means max activation above about 30%; further: 0% is about no effect
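Agonist-mode cell screen: cells plated at 1500/well and incubated overnight at 37 °C, then exposed to library compounds for 90 min at 37 °C. Detection reagent was added for 30–60 min at room temperature, and luminescence was read.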
TGFb SMAD3 inh: TGF-b pathway inhibition; HepG2 CAGA-GFP TGF-b/SMAD3 reporter, GFP fluorescence, 18 h; TGF-beta stimulated, 500 pg/mL final; Potency, µM (series often up to 46.1 µM), for the others: at the highest dose activity, negative = inhibition, usual class: inhibitors; 1.2% of 410,000 active; AID 588855; further: potency means the concentration at half of the fitted maximal effect; on the % scale 0 is the no-effect control and ±100 the full control effect; nearly all actives have a fitted effect of over 65% in size
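Inhibition was scored as loss of TGF-beta-induced (500 pg/mL final, 18 hours, 37 degrees C) GFP in HEPG2 cells carrying a CAGA-GFP reporter, in DMEM with 1% FBS. Well GFP was summed per cell; Activity was normalised to unstimulated and stimulated DMSO wells, then concentration-response fitting.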
TGFb CAGA inh: TGF-b pathway inhibition, cherry-pick retest. shares compounds with TGFb SMAD3 inh. HepG2 CAGA-GFP TGF-b reporter, GFP fluorescence, 18 h; cells stimulated with TGF-beta, 500 pg/mL. Potency, µM (titrated, usually from 46.1 µM), for inactives: at the top dose activity, negative = inhibition, hits mostly inhibitors. 63% of 1,600 active; further: potency means the concentration at half of the fitted maximal effect; on the % scale 0 is the no-effect control and ±100 the full control effect; nearly all actives have a fitted effect of over 65% in size
HepG2 tox-2: toxic to HepG2 cells in TGF-b counterscreen; shares compounds with TGFb SMAD3 inh; HepG2 CAGA-GFP viability, ATP luminescence, 18 h; cells stimulated with TGF-beta, 500 pg/mL; Potency, µM (titrated, usually from 46.1 µM), for the others: at the top dose activity, negative = cytotoxicity, actives largely listed as inhibitors; 27% of 1,600 active; further: potency means the concentration at half of the fitted maximal effect; on the % scale 0 is the no-effect control and ±100 the full control effect; nearly all actives have a fitted effect of over 70% in size
TGFb CCL64 inh: blocks TGF-b signaling in CCL64 reporter cells; shares compounds with TGFb SMAD3 inh; CCL64 CAGA-GFP reporter, TGF-b stimulated, GFP fluorescence, 18 h; Potency, µM (doses to about 46.1 µM), for inactives: at the top dose activity, negative = inhibition, actives largely listed as inhibitors; 41% of 1,600 active; further: potency means the concentration at half of the fitted maximal effect; nearly all actives have a fitted effect of over 65% in size
TGFb COP inh: blocks TGF-b signaling in HepG2 COP reporter; shares compounds with TGFb SMAD3 inh; HepG2 COP-GFP TGF-b reporter, GFP fluorescence, 18 h; cells stimulated by added recombinant TGF-beta; 3% of 1,600 active; Potency, µM (top dose mostly 46.1 µM), without a hit: at the top dose activity, negative = inhibition, usual class: inhibitors; further: potency means the concentration at half of the fitted maximal effect; nearly all actives have a fitted effect of over 70% in size
The depositor's hits bear a star; i = inactive; ? = inconclusive; . = not tested or not shown; ! = repeats disagree. Sampled rows, rich in hits. Any-hit rate of the full collection: about 4.7%. Unless noted, the call rests on the fitted dose curve; in most records, active means well fitted curve in the direction sought with a large enough effect; inconclusive means small, poorly fitted or top-dose-only effect, or another doubt; inactive means no such curve, though single readings can be large; an effect the other way counts as inactive or inconclusive.

SMILES	DRD3 antagonist	S2 tox	ATXN2 expr inh	HepG2 tox-1	D3 ag	TGFb SMAD3 inh	TGFb CAGA inh	HepG2 tox-2	TGFb CCL64 inh	TGFb COP inh
CNC(=O)COc1ccccc1C(=O)Nc1ccccc1	.	.	.	4%	.	6%	.	.	.	.
O=C1CS(=O)(=O)N(Cc2ccccc2F)c2ccc(Br)cc21	9	i	4%	-24%	16	13µM*	?	?	?	38%
NC(N)=NCC1COC2(CCCCC2)O1 (centres undefined)	.	i	.	.	3	.	.	.	.	.
O=C(c1ccco1)N1CCCC(c2nc(-c3ccc(S(=O)(=O)NCc4ccccc4)cc3)no2)C1 (centres undefined)	25	?	28µM*	-69%	17	?	15µM*	?	-22%	41%
Cc1n[nH]c(C)c1Cc1sc2c(c1C(=O)N1C[C@H](O)CO1)c(=O)n(C)c(=O)n2CC(C)C	.	.	-10%	.	.	.	.	.	.	.
O=S(=O)(Nc1cc(Cl)ccc1-n1cncn1)c1cc(Br)ccc1Br	17	?	?	-42%	10	10µM*	21µM*	?	21µM*	41%
Cc1cccc(C)c1-n1nnnc1C(c1cccs1)N1CCN(C/C=C/c2ccccc2)CC1 (centres undefined)	-84*	i	-13%	-29%	-20	?	?	-17%	21µM*	7%
O=C(Nc1ccccc1N1CCCCC1)c1ccc(-c2ccc(Cl)cc2)o1	1	i	1%	15%	-5	?	.	.	.	.
Cc1cccc(CNc2ccc(C(CC(N)=O)NC(=O)Cc3cccc4ccccc34)cc2[N+](=O)[O-])c1 (centres undefined)	-23	?	-30%	-17%	-20	?	?	?	1.6µM*	-25%
Cc1ccc(C(=O)Cn2nnc(-c3ccccc3-n3cnnn3)n2)cc1	11	i	19%	-2%	9	29%	.	.	.	.
CCOC(=O)c1c(NC(=O)CN(CC)CC)sc2c1CCN(C(=O)OCC)C2	15	i	-24%	-31%	-1	?	.	.	.	.
COC(=O)c1ccc(C(=O)OC)c(NC(=O)CSc2cccc[n+]2[O-])c1	?	1.3µM*	1µM*	6.3µM*	-11	3.5µM*	-15%	6%	-8%	11%
OCC1OC(n2cnc3c(NCc4ccco4)ncnc32)C(O)C1O (centres undefined)	22	?	?	-88%	0	5µM*	5.8µM*	18µM*	12µM*	33%
COc1ccc(N2C(=O)CC(Cc3ccccc3)C2=O)cc1 (centres undefined)	16	i	13%	4%	0	8%	.	.	.	.
CCC1Nc2ncnc(N3CCCCC3)c2N(Cc2ccccc2)C1=O (centres undefined)	-13	i	5%	-1%	-8	-19%	.	.	.	.
C1=C(CCNc2ncnc3c2[nH]c2ccccc23)CCCC1	4	14µM*	?	-88%	2	3.5µM*	?	21µM*	6.5µM*	25%
Cc1nc2cc(-c3cccc(F)c3)nn2c(C)c1CCC(=O)NC(C)c1ccc2c(c1)OCCO2 (centres undefined)	-24	i	?	-18%	-1	?	?	-29%	29µM*	11%
O=C(Nc1ccc(F)cc1F)c1ccc(-n2cnnc2)cc1	.	i	0%	5%	5	-13%	.	.	.	.
CCCCCCCCCc1ccc(OCCOCCO)cc1	.	.	.	.	11	.	.	.	.	.
O=C(/C=C/c1cccc(Cl)c1)N1CCC(Cc2ccccc2)CC1	15	?	45%	-17%	4	?	.	.	.	.
CCOC(=O)c1c(NC(=O)CN2CCCCC2)sc2c1CCN(C(=O)OCC)C2	8	?	-29%	-9%	21	11µM*	13µM*	?	18µM*	26%
Cc1ncc(-c2ccc(F)cc2)c(C2CCCN(Cc3cccc(O)c3)C2)n1 (centres undefined)	.	i	.	.	.	.	.	.	.	.
Cc1cccc(C)c1OCC(=O)Nc1nonc1-c1ccc(Br)cc1	.	?	?	-41%	8	?	.	.	.	.
CCCCc1ccc(NC(=S)Nc2ccc(Nc3ccc(OC)cc3)cc2)cc1	-80*	i	-6%	-9%	-5	8.9µM*	23µM*	?	?	46%
CCOc1cc(CNC(=O)c2ccc3c(c2)nc2n3CCCCC2)ccc1OC	.	.	.	-14%	1	-1%	.	.	.	.
Clc1ccc(CSc2nnc(-c3ccccn3)n2Cc2cccs2)cc1Cl	9	?	?	-8%	4	8.9µM*	15µM*	?	?	42%
Oc1c(CN2CCOCC2)cc(COCc2ccccc2)c2cccnc12	-67*	i	5.6µM*	-38%	-23	1µM*	-22%	?	8.2µM*	21%
COc1ccc([C@@H]2[C@@H]3C(=O)N(C(C)(C)C)C(=O)[C@@H]3[C@]3(Cc4ccccc4)C(=O)N(c4ccc(OC)cc4)C(=O)N23)cc1	-14	i	9%	-3%	26	1%	.	.	.	.
Cc1ccc(-n2nnnc2Sc2ccc(S(=O)(=O)NCCN(C)C)cc2[N+](=O)[O-])cc1	0	?	?	8.9µM*	-5	1.6µM*	7.3µM*	21µM*	5.8µM*	?
